PubChem BioAssay (Tox21)
Values without a mark were called inactive. Records with an inconclusive call do not appear. A call without a number means that no potency is given here. The source made the active and inactive calls. The call rests on the fitted dose curve; in most records, active means well fitted curve in the direction sought with a large enough effect in the repeat runs; inconclusive means weak or mixed curves; inactive means no such curve, though single readings can be large; an effect the other way counts as inactive or inconclusive.

Tests used:
[1] = Caspase-3/7 induction in CHO-K1 cells by small molecules, qHTS assay (AID 1346980); further: nearly all actives have a fitted effect of over 15% in size
In short: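 Luminescent Caspase-Glo 3/7 read (30min, room temperature) quantified apoptosis induction. Cells were wild-type CHO-K1, treated with compound for 17hr at 37 C and 5% CO2.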

[2] = Caspase-3/7 induction in HepG2 cells by small molecules, qHTS cell viability counter screen (AID 1346981); further: nearly all actives have a fitted effect of over 30% in size; further: potency means the concentration at half of the fitted maximal effect; on activity change, negative = cytotoxicity: series mostly up to about 92 µM
In short: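 Multiplexed with the caspase-3/7 assay: HepG2 cells, 16 hr compound treatment, CellTiter-Fluor viability detection by fluorescence.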

[3] = molecular target: Nuclear receptor subfamily 1 group I member 2 (Homo sapiens) (UniProt O75469); experiment: Human pregnane X receptor (PXR) small molecule agonists, qHTS assay (AID 1346982); further: nearly all actives have a fitted effect of over 35% in size
Nuclear receptor subfamily 1 group I member 2 (Homo sapiens), sequence (O75469 whole entry, looked up): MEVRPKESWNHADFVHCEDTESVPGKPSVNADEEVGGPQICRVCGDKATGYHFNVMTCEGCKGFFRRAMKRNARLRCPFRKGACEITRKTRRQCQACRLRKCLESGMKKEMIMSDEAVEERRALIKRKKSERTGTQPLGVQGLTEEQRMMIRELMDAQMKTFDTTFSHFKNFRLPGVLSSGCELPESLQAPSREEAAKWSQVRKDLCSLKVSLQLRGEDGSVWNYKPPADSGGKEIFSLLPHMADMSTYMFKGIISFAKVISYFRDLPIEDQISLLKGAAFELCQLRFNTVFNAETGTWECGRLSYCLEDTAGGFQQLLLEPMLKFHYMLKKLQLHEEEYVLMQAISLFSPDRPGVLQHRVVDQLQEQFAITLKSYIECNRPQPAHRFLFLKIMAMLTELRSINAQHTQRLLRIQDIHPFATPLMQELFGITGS
In short: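 We seeded PXR-Luc HepG2 cells in assay medium containing 5% charcoal-stripped FBS, added compounds 5 hr later, incubated 24 hr, and read luminescence with ONE-Glo reagent.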

[4] = molecular target: Cytochrome P450 2D6 (Homo sapiens) (UniProt P10635); experiment: Cytochrome P450 Family 2 Subfamily D Member 6 (CYP2D6) small molecule antagonists: luciferase reporter qHTS assay (AID 1671196); further: nearly all actives have a fitted effect of over 50% in size; further: potency means the concentration at half of the fitted maximal effect; on activity change, negative = inhibition: series mostly up to about 120 µM
Cytochrome P450 2D6 (Homo sapiens), sequence (P10635 whole entry, looked up): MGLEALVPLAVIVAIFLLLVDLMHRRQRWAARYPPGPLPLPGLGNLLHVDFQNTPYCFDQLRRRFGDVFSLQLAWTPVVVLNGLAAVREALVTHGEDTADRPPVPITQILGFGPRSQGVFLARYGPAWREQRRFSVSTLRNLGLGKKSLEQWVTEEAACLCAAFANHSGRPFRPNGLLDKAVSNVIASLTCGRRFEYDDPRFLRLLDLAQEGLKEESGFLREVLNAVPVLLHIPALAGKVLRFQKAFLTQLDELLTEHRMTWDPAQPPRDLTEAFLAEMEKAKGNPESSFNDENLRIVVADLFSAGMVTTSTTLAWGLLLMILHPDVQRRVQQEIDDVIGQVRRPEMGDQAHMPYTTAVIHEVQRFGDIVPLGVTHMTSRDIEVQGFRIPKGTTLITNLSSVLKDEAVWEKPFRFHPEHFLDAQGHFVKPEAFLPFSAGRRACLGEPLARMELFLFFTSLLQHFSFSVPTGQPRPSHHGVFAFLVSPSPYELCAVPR
In short: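 Luminescence (RLU), read 20 min after detection reagent, indicated CYP2D6 conversion of proluciferin to luciferin during a 1 h NADPH-dependent reaction at room temperature.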

[5] = Caspase-3/7 induction in CHO-K1 cells by small molecules, qHTS cell viability counter screen (AID 1346979); further: nearly all actives have a fitted effect of over 35% in size; further: potency means the concentration at half of the fitted maximal effect
In short: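 CHO-K1 wt, 1,500 cells/well; 5hr pre-incubation 37C/5% CO2; compound pin transfer (DMSO); 16hr exposure; CellTiter-Fluor added, 1hr, fluorescence read.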

[6] = molecular target: Cytochrome P450 2C19 (Homo sapiens) (UniProt P33261); experiment: Cytochrome P450 Family 2 Subfamily C Member 19 (CYP2C19) small molecule antagonists: luciferase reporter qHTS assay (AID 1671197); further: nearly all actives have a fitted effect of over 65% in size; further: potency means the concentration at half of the fitted maximal effect; on activity change, negative = inhibition: series mostly up to about 120 µM
Cytochrome P450 2C19 (Homo sapiens), sequence (P33261 whole entry, looked up): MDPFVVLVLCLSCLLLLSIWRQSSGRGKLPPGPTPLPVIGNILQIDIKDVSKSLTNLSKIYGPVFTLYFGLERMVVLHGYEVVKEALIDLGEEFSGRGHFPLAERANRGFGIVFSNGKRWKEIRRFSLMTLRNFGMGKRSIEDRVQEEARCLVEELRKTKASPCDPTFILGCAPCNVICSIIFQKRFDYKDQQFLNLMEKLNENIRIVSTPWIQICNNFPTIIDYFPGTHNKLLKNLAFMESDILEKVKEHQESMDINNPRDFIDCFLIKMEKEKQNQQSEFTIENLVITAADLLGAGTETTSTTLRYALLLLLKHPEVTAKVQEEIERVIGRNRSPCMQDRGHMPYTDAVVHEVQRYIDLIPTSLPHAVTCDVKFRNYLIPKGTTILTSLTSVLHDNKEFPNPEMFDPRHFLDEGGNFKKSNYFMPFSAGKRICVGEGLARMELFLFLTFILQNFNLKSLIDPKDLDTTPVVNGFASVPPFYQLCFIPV
In short: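 First, compounds are pinned into enzyme-substrate mix and held 10 min at room temperature. Second, NADPH regeneration solution is added and plates incubate 1 h at 37C. Third, detection reagent is added and luminescence read after 20 min.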

Question: For `CCCCOC(=O)CCCCCCCC(=O)OCCCC`, which Potency [1] is on record?
Answer: Its Potency is “inactive”.

Question: What about the Potency [2] of the same compound?
Answer: Its Potency is “inactive”.

Question: What about the Potency [3] of the same compound?
Answer: The Potency was “inactive”.

Question: And the Potency [4]?
Answer: Its Potency is “inactive”.

Question: For `Nc1ccc(N)c2c1C(=O)c1ccccc1C2=O`, which Potency [5] is on record?
Answer: Its Potency is 24.3 µM (active).

Question: And the Potency [1]?
Answer: Its Potency is “inactive”.

Question: What about the Potency [2] of the same compound?
Answer: Its Potency is 21.7 µM (active).

Question: What about the Potency [3] of the same compound?
Answer: The Potency was “inactive”.

Question: And the Potency [4]?
Answer: The Potency was 35.6 µM (active).

Question: What about the Potency [6] of the same compound?
Answer: Its Potency is 22.4 µM (active).

Question: With `COC(=O)C1=C(C)NC(COC(N)=O)=C(C(=O)OC(C)C)C1c1cccc(Cl)c1Cl` (configuration not stated) as the compound, how does the Potency [5] read?
Answer: Its Potency is 13.3 µM (active).

Question: What about the Potency [1] of the same compound?
Answer: The Potency was “inactive”.

Question: What about the Potency [6] of the same compound?
Answer: The Potency was 15.5 µM (active).

Question: Which results are given for `CN(C)c1ccc(/C=C/c2ccc([N+](=O)[O-])cc2)cc1`?
Answer: caspase-3/7 activation [1]: -2.91% [at 8.39 µM]; activity change, negative = cytotoxicity [2]: 14.3% [at 8.39 µM]; activity change, negative = inhibition [6]: 15.9% [at 10.5 µM]

Question: Which results are given for `CN1CCC(N(Cc2cccs2)c2ccccc2)CC1`?
Answer: Potency [1]: inactive; Potency [4]: 0.436 µM (active)

Question: For `CC[N+]1(CC)CCC(=C(c2ccccc2)c2ccccc2)C1C` (configuration not stated), which Potency [5] is on record?
Answer: Its Potency is “inactive”.

Question: And the Potency [1]?
Answer: The Potency was “inactive”.

Question: What about the Potency [2] of the same compound?
Answer: Its Potency is “inactive”.

Question: What about the Potency [3] of the same compound?
Answer: The Potency was “inactive”.

Question: What about the Potency [4] of the same compound?
Answer: The Potency was 1.74 µM (active).

Question: What about the Potency [6] of the same compound?
Answer: The Potency was “inactive”.

Question: With `Cc1ccc(C(=O)Oc2ccc(C(O)CNC(C)(C)C)cc2OC(=O)c2ccc(C)cc2)cc1` (configuration not stated) as the compound, how does the Potency [5] read?
Answer: Its Potency is 29.8 µM (active).

Question: What about the Potency [2] of the same compound?
Answer: The Potency was “inactive”.

Question: And the Potency [6]?
Answer: The Potency was “inactive”.
